According to PubChem BioAssay AID1918 (Vanderbilt High Throughput Screening Facility, 2009):
Screen size: about 130,000 compounds; about 2,500 (1.9%) were called active.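 Rule for the calls: active = signal ratio slope over the read window, or its plate-corrected B-score, at least 3 SD from the plate mean, either direction; inactive = the rest.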 Only a selection was taken, and actives are over-represented in it overall.

Molecular target: ATP-sensitive inward rectifier potassium channel 1 (Homo sapiens) (UniProt P48048)
Sequence (P48048 whole entry, looked up): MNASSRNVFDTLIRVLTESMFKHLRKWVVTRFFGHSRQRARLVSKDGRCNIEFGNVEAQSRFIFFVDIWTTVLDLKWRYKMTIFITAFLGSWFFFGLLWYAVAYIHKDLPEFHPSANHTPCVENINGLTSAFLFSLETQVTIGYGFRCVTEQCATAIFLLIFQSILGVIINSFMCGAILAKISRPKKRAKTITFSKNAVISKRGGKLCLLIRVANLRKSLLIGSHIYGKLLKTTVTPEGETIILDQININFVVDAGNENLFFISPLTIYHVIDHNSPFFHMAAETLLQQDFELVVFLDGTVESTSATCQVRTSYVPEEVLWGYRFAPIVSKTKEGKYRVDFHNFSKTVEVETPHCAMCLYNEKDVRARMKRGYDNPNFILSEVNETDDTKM
Assay: ROMK potassium channel modulators, primary screen, cell-based, thallium flux, MLSMR library (AID 1918);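 note: B-score of the F/F0 ratio slope over 7 to 12 s after thallium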
Details: Tet-inducible ROMK, thallium flux fluorescence; at 10 µM; actives lie on both sides

| Structure (SMILES) | B-score |
| --- | --- |
| Cc1cc(C)cc(NC(=O)COC(=O)c2cc(C)oc2C)c1 | 0.675 (inactive) |
| O=C(CN1CCN(S(=O)(=O)/C=C/c2ccccc2)CC1)Nc1ccc(N2CCOCC2)cc1 | 1.12 (inactive) |
| O=C(COC(=O)CC1CC2CCC1C2)NC(=O)NC1CCCC1 (stereo not drawn) | -0.0323 (inactive) |
| Cc1cc(/C=N/NC(N)=O)c(C)n1C1CCCCC1 | 3.24 (active) |
| Cc1nn(C)c(Oc2ccccc2)c1[N+](=O)[O-] | 0.573 (inactive) |
| C/C(Cc1ccccc1)=N\NC(=O)CNC(=O)c1ccccc1Cl | 0.223 (inactive) |
| CCOc1cc(/C=C(\C#N)c2nc(-c3cccs3)c(NC(C)=O)s2)ccc1O | -2.6 (active) |
| O=C(Cc1ccc(Br)cc1)N1CCN(c2ccccn2)CC1 | -2.13 (active) |
| Cc1ccc2c(c1)C(O)(CC(=O)c1cccc(-n3cccc3)c1)C(=O)N2 (stereo not drawn) | 0.00843 (inactive) |
| Cc1ccc(C(=O)O)cc1NC(=O)c1ccc(Cn2nc(C)c(Cl)c2C)o1 | -0.188 (inactive) |
| CCn1c(=N)c(C(=O)NCCCOC)cc2c(=O)n3cccc(C)c3nc21 | -1.26 (inactive) |
| COC(=O)CNc1nc(Cl)nc(N2CCC(C)CC2)n1 | -0.416 (inactive) |
| COc1cc(/C=C/C(=O)OCC(=O)NC(=O)NCc2ccccc2)ccc1OCC#N | 0.107 (inactive) |
| O=S(=O)(Nc1ncccn1)c1ccc(NS(=O)(=O)c2cccc(Cl)c2Cl)cc1 | 0.305 (inactive) |
| COc1cc2c(C(=O)N3CCN(C)CC3)c(CSc3ccccc3)n(C)c2cc1Br | -0.529 (inactive) |
| C=CCOC(=O)C1=C(C)N=C2SCCC(=O)N2C1/C=C/c1ccccc1OC (stereo not drawn) | -2.24 (inactive) |
| Cc1ccccc1-n1nc(SCC(=O)O)sc1=S | -0.00827 (inactive) |
| COc1cc(NC(=O)COC(=O)c2cnc(C)cn2)c(C)cc1[N+](=O)[O-] | -0.377 (inactive) |
| CCOC(=O)c1ccc(N2C(=O)CC(N3CCN(C(=O)c4ccccc4)CC3)C2=O)cc1 (stereo not drawn) | -0.67 (inactive) |
| O=C(O)c1ccc2c(c1)C(=O)N(c1ccc(/C=C/C(=O)c3ccccc3)cc1)C2=O | -2.93 (active) |
| Fc1ccccc1Cn1cnc(NC(=S)NCCc2ccccc2)n1 | 0.722 (inactive) |
| COc1ccc([N+](=O)[O-])cc1N(CC(O)CN(CC(C)C)CC(C)C)S(=O)(=O)c1ccc(C)cc1 (stereo not drawn) | -3.76 (active) |
| O=C(O)CC(SCC(=O)Nc1ccc(Br)cc1)C(=O)O (stereo not drawn) | -0.193 (inactive) |
| O=C(Nc1cccc(Cl)c1N1CCOCC1)c1ccc2c(c1)OCCO2 | -0.937 (inactive) |
| COc1cccc(-n2c(=S)[nH]c3c(oc4ccccc43)c2=O)c1 | -0.508 (inactive) |
| Cc1noc(COc2ccccc2OCC(O)CNC(C)(C)C)n1 (stereo not drawn) | -0.0138 (inactive) |
| CCOC(=O)C1CCN(C(=O)c2ccccc2N(C)S(=O)(=O)c2ccccc2)CC1 | 0.0133 (inactive) |
| COC(=O)COc1cccc2c(=O)n(CC(=O)NCCc3ccc(OC)c(OC)c3)ccc12 | -0.562 (inactive) |
